“And” between values parts separate entries of the source, which are not always exact repeats. Equal entries are not always repeated. Values without a mark were called inactive. Records with an inconclusive call do not appear. The source holds several records for some structures; these can differ, active in one and inactive in another. The source made the active and inactive calls. Unless noted, the call rests on the fitted dose curve; in most records, active means well fitted curve in the direction sought with a large enough effect; inconclusive means small, poorly fitted or top-dose-only effect, or another doubt; inactive means no such curve, though single readings can be large; an effect the other way counts as inactive or inconclusive.

One test deals with Tov-21-G. The test is described as follows: Primary qHTS to identify gynecologic anti-cancer compounds using libraries of approved drugs and bioactive compounds (AID 1345084). Further: nearly all actives have a fitted effect of over 55% in size. Further: potency means the concentration at half of the fitted maximal effect. To be noted: Gynecologic cancer cell panel viability, ATPlite luminescence, 48 h; series mostly up to 57.5 µM. The gist of the method: (§1)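 In this quantitative HTS, cell killing is estimated from loss of ATP-dependent luciferase light. Cells see five compound concentrations over a 48 h exposure.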
(In qHTS, concentration-response curves come from the screen itself.)

A further test concerns Tov112D. The description is as above. The following applies: Gynecologic cancer cell panel viability, ATPlite luminescence, 48 h; series mostly up to 57.5 µM. Put shortly: as §1
(In ATP-based viability assays light output follows the ATP content of the culture.)

A short description of test [1]: Drug repurposing screens with cells derived from glioblastoma tumor samples (AID 1345199). Further: nearly all actives have a fitted effect of over 40% in size. Further: potency means the concentration at half of the fitted maximal effect. On activity, negative = cell killing: on the % scale 0 is the no-effect control and ±100 the full control effect. The following applies: GBM patient neurospheres viability, ATP luminescence, 48 h. Put shortly: (§2)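 Primary testing used CD133+ neurospheres from four GBM patients, seven concentrations, 48 h exposure and ATP-based viability; confirmation added three slower-growing patient lines.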

The subject of another test is astro. The test is described as above. To be noted: viability, ATP luminescence, 48 h; series mostly up to 45.9 µM. Put shortly:
as §2

Test [2] addresses Nuclear receptor subfamily 1 group I member 2 (Rattus norvegicus) (UniProt Q9R1A7). Kind of test: qHTS assay for small molecule activators of the rat pregnane X receptor (rPXR) signaling pathway (AID 651751; call rule not given here; further: 0% is about no effect). The following applies: rPXR reporter cells, luciferase (One-Glo), 24 h.
The nature of test [3]: qHTS assay for small molecule activators of the human pregnane X receptor (PXR) signaling pathway (AID 720659; call rule not given here; further: 0% is about no effect).
Setting [4] is: at 45.9 µM (top of the series), tumour line B.
The mark [5] stands for this setting: at 46.1 µM (top of the series), tumour line C.
Where [6] appears, read: at 20 µM (top of the series), tumour line C.
The mark [7] stands for this setting: at 21.2 µM (top of the series), tumour line B.
[8] abbreviates: at 45.9 µM (top of the series), tumour line D.
Setting [9] is: at 46 µM (top of the series), tumour line A.
Setting [10] is: at 21.2 µM (top of the series), tumour line D.

Nuclear receptor subfamily 1 group I member 2 (Rattus norvegicus), sequence (Q9R1A7 whole entry, looked up): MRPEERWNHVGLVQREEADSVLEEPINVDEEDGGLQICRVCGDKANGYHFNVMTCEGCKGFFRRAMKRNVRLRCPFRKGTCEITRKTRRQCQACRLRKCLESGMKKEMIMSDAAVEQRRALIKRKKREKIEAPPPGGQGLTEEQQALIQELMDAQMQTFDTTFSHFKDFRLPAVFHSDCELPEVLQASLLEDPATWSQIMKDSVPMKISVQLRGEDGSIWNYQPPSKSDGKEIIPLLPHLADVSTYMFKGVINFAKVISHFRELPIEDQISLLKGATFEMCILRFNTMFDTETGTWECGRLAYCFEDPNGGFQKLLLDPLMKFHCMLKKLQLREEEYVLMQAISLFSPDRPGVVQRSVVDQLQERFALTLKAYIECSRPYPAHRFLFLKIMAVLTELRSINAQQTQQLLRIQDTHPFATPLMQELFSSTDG

Take `Clc1ccc(Nc2nnc(Cc3ccncc3)c3ccccc23)cc1`: the Potency result in the test on Tov-21-G and with Tov112D was “inactive” each time. Besides, the activity, negative = cell killing in test [1] (setting [4]) is -12.8% and 0.35%; in test [1] (setting [5]), -11.6% and 1.14%. Besides, in test [1] (tumour line A), the Potency was 12.6 µM (active) and 7.08 µM (active).

As to `CCOc1ccn(-c2ccc(F)cc2)c(=O)c1C(=O)Nc1ccc(Oc2ccnc(N)c2Cl)c(F)c1`, the Potency result in the test with Tov-21-G and with Tov112D was “inactive” in each case.

For the compound `NNCCc1ccccc1`, the Potency result with Tov-21-G, with Tov112D and in the test on astro was “inactive” throughout. Also, the activity, negative = cell killing is -0.565% in test [1] (setting [6]) and -10.9% in test [1] (setting [7]).

Regarding `CCCc1nn(C)c2c(=O)[nH]c(-c3cc(S(=O)(=O)N4CCN(C)CC4)ccc3OCC)nc12`, the Potency result in the test with Tov-21-G, in the test on Tov112D and in the test with astro was “inactive” in each case. In addition, the activity, negative = cell killing in test [1] (setting [4]) is -8.65%; in test [1] (setting [8]), -23.3%; in test [1] (setting [5]) it was 12.9%. The Potency in test [1] (tumour line A) is 22.4 µM (active).

Turning to `CC(=O)Oc1ccccc1C(=O)O`, the Potency result in the test on Tov-21-G, in the test with Tov112D and in the test with astro was “inactive” in each case. Also, the activity, negative = cell killing is -4.86% in test [1] (setting [8]), -15.2% in test [1] (setting [9]) and -19.2% in test [1] (setting [5]). The max response in test [2] is -0.967% and 1.6% and -0.848%. The compound was called inactive in test [3].

Take `CCCC(CCC)C(=O)O`: the Potency entry in the test on Tov-21-G, with Tov112D and in the test with astro was “inactive” throughout. Moreover, the activity, negative = cell killing was -7.18% in test [1] (setting [4]), -10.3% in test [1] (setting [8]), -15.5% in test [1] (setting [9]) and 0.524% in test [1] (setting [5]). Also, the compound was called inactive in test [3].

`NCCc1ccc(O)c(O)c1`: the Potency result in the test with Tov-21-G, in the test with Tov112D and with astro was “inactive” each time. Moreover, the activity, negative = cell killing is -2.97% in test [1] (setting [4]), 1.17% in test [1] (setting [8]), -12.4% in test [1] (setting [9]) and 13.2% in test [1] (setting [5]).

Take `CCCCNc1cc(C(=O)O)cc(S(N)(=O)=O)c1Oc1ccccc1`: the Potency entry with Tov-21-G, with Tov112D and with astro was “inactive” throughout. Further, the activity, negative = cell killing in test [1] (setting [10]) is -6.33%; in test [1] (at 21.3 µM (top of the series), tumour line A), -23.2%.

`NCCCC(N)(C(=O)O)C(F)F` (centres undefined): the Potency result with Tov-21-G, with Tov112D and in the test with astro was “inactive” throughout. In addition, the activity, negative = cell killing was -9.02% in test [1] (setting [4]), 7.69% in test [1] (setting [8]), -29.6% in test [1] (setting [9]) and -4.46% in test [1] (setting [5]).

`CNC(=O)c1ccccc1Sc1ccc2c(/C=C/c3ccccn3)n[nH]c2c1`: the figures for the Potency in the test with Tov-21-G, in the test on Tov112D and in the test on astro were 11.2 µM (active), 8.91 µM (active) and 2 µM (active), respectively.

With `O=c1n(CCCN2CCN(c3cccc(Cl)c3)CC2)nc2ccccn12`, the Potency entry in the test with Tov-21-G, in the test with Tov112D and in the test on astro was “inactive” in each case. Moreover, the activity, negative = cell killing in test [1] (setting [6]) was -4.25%; in test [1] (setting [7]), -8.69%; in test [1] (setting [10]), 3.95%.

For the compound `Cc1ccc(-n2nc(C(C)(C)C)cc2NC(=O)Nc2ccc(OCCN3CCOCC3)c3ccccc23)cc1`, the Potency result in the test on Tov-21-G and with Tov112D was “inactive” in each case. Also, the activity, negative = cell killing in test [1] (setting [4]) is 12.9%; in test [1] (setting [8]), -19.4%; in test [1] (setting [5]) it was -25.6%.

With `OC(CCN1CCCCC1)(c1ccccc1)C1CC2C=CC1C2` (centres undefined), the Potency result in the test with Tov-21-G, with Tov112D and in the test with astro was “inactive” in each case. The activity, negative = cell killing was -6.31% and -18.3% in test [1] (setting [4]); -5.16% in test [1] (setting [5]).

As to `NS(=O)(=O)c1cc2c(cc1Cl)NC=NS2(=O)=O`, the Potency entry in the test on Tov-21-G, in the test on Tov112D and with astro was “inactive” each time. Also, the activity, negative = cell killing in test [1] (setting [4]) was -4.14%; in test [1] (setting [8]) it was -10.8%; in test [1] (setting [5]), 23.2%. Moreover, in test [2], the max response was -2.2%.

Take `CCOC(=O)C1=C[C@]2(CC)CCCN3CCc4c(n1c1ccccc41)[C@@H]32`: the Potency result with Tov-21-G, in the test on Tov112D and with astro was “inactive” each time. In addition, the activity, negative = cell killing in test [1] (setting [4]) is -28.2% and -25.8%. The Potency in test [1] (tumour line A) was 4.47 µM (active); in test [1] (tumour line D), 10 µM (active).

For `Cc1[nH]c(=O)c(C#N)cc1-c1ccncc1`, the Potency result in the test with Tov-21-G, with Tov112D and with astro was “inactive” each time. Moreover, the activity, negative = cell killing in test [1] (setting [4]) is -10.7%; in test [1] (setting [8]), 4.86%; in test [1] (setting [9]), -23.5%; in test [1] (setting [5]), 2.71%; in test [1] (at 91.6 µM (top of the series), tumour line B) it was -14.8%; in test [1] (at 91.6 µM (top of the series), tumour line D) it was 7.24%. The activity, negative = cell killing in test [1] (at 99.2 µM (top of the series), tumour line C) was -28.5%. Besides, the max response in test [2] is 2.46%.

For the compound `Clc1cccc(Cl)c1NC1=NCCN1`, the Potency result in the test with Tov-21-G, with Tov112D and in the test on astro was “inactive” throughout. Besides, the activity, negative = cell killing in test [1] (setting [4]) was 5.06%; in test [1] (setting [8]), -7.27%; in test [1] (setting [9]), -29.3%; in test [1] (setting [5]), 0.125%.

Regarding `COc1ccc2nc(S(=O)Cc3ncc(C)c(OC)c3C)[nH]c2c1` (centres undefined), the Potency entry with Tov-21-G, in the test with Tov112D and with astro was “inactive” each time. Also, in test [1] (setting [4]), the activity, negative = cell killing was -19.3%. Further, the max response in test [2] is 14.6%.

Turning to `NC(=O)c1cnccn1`, the Potency result in the test with Tov-21-G, in the test on Tov112D and with astro was “inactive” throughout. Also, the activity, negative = cell killing in test [1] (setting [4]) was -8.76%; in test [1] (setting [8]), -23.3%; in test [1] (setting [9]) it was -24.5%; in test [1] (setting [5]) it was -17%. Also, the max response in test [2] was -0.614% and 3.04%. Besides, the compound was called inactive in test [3].

Turning to `c1ccc([C@H]2CN3CCSC3=N2)cc1`, the Potency entry in the test on Tov-21-G, with Tov112D and in the test with astro was “inactive” throughout. The activity, negative = cell killing is -5.9% in test [1] (setting [4]), -15.5% in test [1] (setting [8]) and -7.79% in test [1] (setting [5]). The Potency in test [1] (tumour line A) was 15.8 µM (active).

For `Cc1cnc(NC(=O)C2=C(O)c3ccccc3S(=O)(=O)N2C)s1`, the Potency result in the test on Tov-21-G, in the test on Tov112D and in the test with astro was “inactive” each time. Besides, the activity, negative = cell killing in test [1] (setting [4]) was -11.1% and -5.23%; in test [1] (setting [8]), 7.55% and -2.79%; in test [1] (setting [9]), -27.8%; in test [1] (setting [5]) it was 4.05% and -0.835%.

Consider `CC(C)NCC(O)COc1ccc(COCCOC(C)C)cc1` (centres undefined), for which the Potency entry in the test on Tov-21-G, in the test on Tov112D and in the test with astro was “inactive” each time. The activity, negative = cell killing in test [1] (setting [4]) is -9.69% and -16.2%; in test [1] (setting [8]) it was 1.75% and -24.1%; in test [1] (setting [5]) it was -2.09% and 0.649%. Further, in test [1] (tumour line A), the Potency was 11.2 µM (active).
